The source of these data is PubChem BioAssay (NCI).

This is part of a sample that, as a whole, favours compounds with a hit. Of some 83,000 tested, about 20% had one in any assay.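 The endpoint reported here, percent growth, reads 100 for growth as untreated, 0 for no net growth and -100 for all cells dead.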 Unmarked numbers belong to inactive results. Active and inactive are the calls of the source. How the source made its calls: active means growth percent below 10; inactive means the rest.

Test systems include SR leukemia; RPMI-8226 leukemia; OVCAR-8 ovarian; OVCAR-5 ovarian; OVCAR-4 ovarian; SK-OV-3 ovarian; OVCAR-3 ovarian; HS 578T breast; NCI/ADR-RES ovarian; IGROV1 ovarian.
What all share (experiment): NCI-60 one-dose screen, 48 h (100 = growth as untreated, 0 = no growth, -100 = all killed)
Common to all, as to settings: 10 µM unless noted

Take `COc1ccc(C(O)c2cc3c(N)c(C(=O)Nc4cccc(OC)c4)sc3nc2C)cc1` (centres undefined): the growth in the test with SR leukemia was 2.51% (active); in the test with RPMI-8226 leukemia, 6.06% (active); in the test with OVCAR-8 ovarian, 5.76% (active); in the test on OVCAR-5 ovarian, 23%; with OVCAR-4 ovarian, 36.5%; in the test on SK-OV-3 ovarian, 19.5%. The growth is 0.638% (active) in the test on OVCAR-3 ovarian, 23.7% with HS 578T breast and 13.7% with NCI/ADR-RES ovarian.
As for `COc1ccc(Nc2nc(N)nc3c2CCc2occc2-3)cc1`, the growth is 85.8% in the test with SR leukemia; 101% with RPMI-8226 leukemia; 102% with OVCAR-8 ovarian; 106% with OVCAR-5 ovarian; 96.9% with OVCAR-4 ovarian; 97.8% in the test on SK-OV-3 ovarian. Also, the growth in the test with IGROV1 ovarian was 102%; with HS 578T breast it was 105%; in the test with NCI/ADR-RES ovarian it was 96.2%.
For the molecule `COc1ccc(-c2nc(SC(C)C)nc(NNC(N)=O)c2C#N)cc1`, the growth is 25.8% in the test on SR leukemia; 93.9% in the test with RPMI-8226 leukemia; 96.9% in the test with OVCAR-8 ovarian; 85.6% with OVCAR-5 ovarian; 94.6% in the test with OVCAR-4 ovarian; 83.8% with SK-OV-3 ovarian. In addition, the growth was 72.4% in the test on IGROV1 ovarian, 78.9% in the test with HS 578T breast and 70.7% with NCI/ADR-RES ovarian.
`COc1cccc(CCC(=O)c2cc3c(N)c(C(=O)Nc4cccc(Cl)c4C)sc3nc2C)c1`: the growth was 9.08% (active) with SR leukemia; 7.83% (active) in the test with RPMI-8226 leukemia; 24.1% in the test with OVCAR-8 ovarian; 28.3% in the test on OVCAR-5 ovarian; 36.9% in the test on OVCAR-4 ovarian; 32.4% with SK-OV-3 ovarian. Moreover, the growth with IGROV1 ovarian is 24.4%; in the test with OVCAR-3 ovarian, -8.82% (active); in the test with NCI/ADR-RES ovarian, 10.7%.
Regarding `CCCCCCCCOC(=O)c1ccc(O)c(OC)c1`, the growth in the test on SR leukemia was 85.3%; in the test on RPMI-8226 leukemia, 89.2%; in the test on OVCAR-8 ovarian it was 96.3%; in the test on OVCAR-5 ovarian, 107%; in the test with OVCAR-4 ovarian, 78.2%; in the test on SK-OV-3 ovarian it was 103%. The growth is 59.8% with IGROV1 ovarian, 97.8% in the test with HS 578T breast and 96% in the test on NCI/ADR-RES ovarian.
Take `COc1ccccc1-c1c(-c2ccc(Cl)cc2)c2cc3c(cc2[nH]c1=O)OCCO3`: the growth is 45.8% with SR leukemia; -57.2% (active) with RPMI-8226 leukemia; 68.5% in the test on OVCAR-8 ovarian; 91.1% with OVCAR-5 ovarian; 68.5% in the test with OVCAR-4 ovarian; 101% with SK-OV-3 ovarian. Besides, the figures for the growth with IGROV1 ovarian, in the test with OVCAR-3 ovarian and in the test on NCI/ADR-RES ovarian were 77%, 64.5% and 72.3%, respectively.
Take `O=C1CCCCCCCCC(O)C(O)CCCC(c2cccs2)O1` (centres undefined): the growth in the test on SR leukemia was -12.3% (active); with RPMI-8226 leukemia it was 87.1%; with OVCAR-8 ovarian, 99%; in the test with OVCAR-5 ovarian, 95.3%; with OVCAR-4 ovarian, 78.8%; in the test on SK-OV-3 ovarian it was 82.1%. The growth in the test on IGROV1 ovarian is 97.8%; in the test on HS 578T breast it was 103%; with NCI/ADR-RES ovarian it was 91.1%.
With `COc1cc(/C=N/NC(=O)c2ccccc2Nc2cccc(C(F)(F)F)c2)ccc1O`, the growth is -66.4% (active) in the test on SR leukemia; 78.3% in the test with RPMI-8226 leukemia; 93.9% in the test with OVCAR-8 ovarian; 89.2% in the test on OVCAR-5 ovarian; 50% in the test with OVCAR-4 ovarian; 69.6% with SK-OV-3 ovarian. The figures for the growth with IGROV1 ovarian, in the test on HS 578T breast and with NCI/ADR-RES ovarian were 111%, 106% and 75.4%, respectively.
Consider `O=C1Nc2c(ccc(Cl)c2Cl)/C1=C/c1ccc(O)cc1`, for which the growth in the test on SR leukemia is 42%; with RPMI-8226 leukemia, 78.6%; in the test with OVCAR-8 ovarian, 92.3%; with OVCAR-5 ovarian it was 90.6%; in the test with OVCAR-4 ovarian, 72.9%; in the test with SK-OV-3 ovarian it was 86.4%. The growth in the test with IGROV1 ovarian was 42.6%; with HS 578T breast it was 89%; with NCI/ADR-RES ovarian it was 96.6%.
Regarding `O=C(N=Nc1c(O)[nH]c2ccc(F)cc12)c1cc2ccccc2[nH]1`, the growth in the test on SR leukemia was 95.1%; with RPMI-8226 leukemia, 92%; with OVCAR-8 ovarian, 97.2%; in the test on OVCAR-5 ovarian, 103%; in the test with OVCAR-4 ovarian it was 99.9%; in the test with SK-OV-3 ovarian, 110%. Further, the growth with IGROV1 ovarian is 79.3%; in the test on HS 578T breast, 101%; in the test on NCI/ADR-RES ovarian, 100%.
For the molecule `CC1(C)CCCN1CCCN1c2ccccc2Sc2ccc(Cl)cc21`, the growth was 35.7% in the test on SR leukemia; 28.6% with RPMI-8226 leukemia; 95.8% in the test on OVCAR-8 ovarian; 89.3% in the test with OVCAR-5 ovarian; 53.2% in the test with OVCAR-4 ovarian; 75.5% with SK-OV-3 ovarian. In addition, the growth was 60.2% with IGROV1 ovarian, 76.6% in the test with HS 578T breast and 61% in the test on NCI/ADR-RES ovarian.
On to `CCCCCCN(C)Cc1ccc(OCCOc2ccc(CN(C)CCCCCC)cc2)cc1`, for which the growth with SR leukemia is -43.7% (active); in the test with RPMI-8226 leukemia, -14.4% (active); in the test on OVCAR-8 ovarian it was 47.7%; in the test with OVCAR-5 ovarian, 42.9%; in the test on OVCAR-4 ovarian, 31.4%; in the test with SK-OV-3 ovarian, 48.6%. Besides, the growth with OVCAR-3 ovarian was 44.9%; with HS 578T breast, -22% (active).
With `COc1ccc(-c2nc(N=Nc3c(O)[nH]c4ccccc34)nc(N3CCOCC3)c2C#N)cc1`, the growth was 41.7% in the test on SR leukemia; 60.2% with RPMI-8226 leukemia; 44.2% in the test on OVCAR-8 ovarian; 81.9% in the test on OVCAR-5 ovarian; 59.5% with OVCAR-4 ovarian; 66.8% with SK-OV-3 ovarian. In addition, the growth was 87.8% in the test on IGROV1 ovarian, 47.5% in the test with HS 578T breast and 59.7% in the test with NCI/ADR-RES ovarian.
For the molecule `CC(Oc1ccc(C(=O)NS(=O)(=O)C(C)(C)C)cc1C(F)(F)F)c1ccc(Oc2ccccc2)cn1` (centres undefined), the growth was 25.9% in the test with SR leukemia; 94.8% in the test on RPMI-8226 leukemia; 75.2% in the test on OVCAR-8 ovarian; 101% in the test on OVCAR-5 ovarian; 93.1% in the test with OVCAR-4 ovarian; 104% in the test on SK-OV-3 ovarian. The growth in the test with IGROV1 ovarian is 64.8%; in the test on HS 578T breast, 60.4%; in the test on NCI/ADR-RES ovarian it was 83%.
In the case of `CC1(c2ccccc2)NC(=O)N(CC(=O)Nc2cccc(I)c2)C1=O` (centres undefined), the growth is 71.1% in the test on SR leukemia; 74.1% in the test on RPMI-8226 leukemia; 91.9% in the test on OVCAR-8 ovarian; 89.7% in the test with OVCAR-5 ovarian; 90.3% in the test with OVCAR-4 ovarian; 87.5% with SK-OV-3 ovarian. Besides, the values for the growth with OVCAR-3 ovarian and in the test on HS 578T breast were 90.2% and 44.9%, respectively.
Take `COc1cc(OC)c(/C=C/C(=O)c2ccc(Nc3ncnc4ccccc34)cc2)c(OC)c1`: the growth in the test on SR leukemia was 1.91% (active); with RPMI-8226 leukemia, 12.2%; with OVCAR-8 ovarian, -44% (active); in the test on OVCAR-5 ovarian, 8.12% (active); with OVCAR-4 ovarian, 6.46% (active); in the test on SK-OV-3 ovarian, -42.4% (active). Further, the growth in the test on IGROV1 ovarian is 19.3%; in the test on HS 578T breast, -13.2% (active); in the test with NCI/ADR-RES ovarian, -17.2% (active).
On to `COc1ccc(/C=C/c2n[nH]c3ccc(N4CCOC4=O)cc23)cc1`, for which the growth in the test with SR leukemia is 2.85% (active); with RPMI-8226 leukemia, -14.9% (active); in the test with OVCAR-8 ovarian, 19.3%; with OVCAR-5 ovarian, 14.1%; in the test with OVCAR-4 ovarian, 40%; in the test on SK-OV-3 ovarian, 25.2%. Further, the growth in the test on IGROV1 ovarian is 8.62% (active); with OVCAR-3 ovarian, 4.56% (active); in the test on NCI/ADR-RES ovarian, 15.6%.
Take `O=C1NC(=O)C(=Cc2cn(Cc3ccccn3)c3ccccc23)C(=O)N1`: the growth in the test on SR leukemia was 93%; in the test on RPMI-8226 leukemia it was 96.1%; in the test with OVCAR-8 ovarian it was 101%; in the test with OVCAR-5 ovarian, -50.9% (active); in the test on OVCAR-4 ovarian, 93.4%; with SK-OV-3 ovarian, 89.8%. Besides, the growth with IGROV1 ovarian is 31.6%; with OVCAR-3 ovarian, 102%; in the test with NCI/ADR-RES ovarian, 100%.
As to `Cc1ccc2nc3c(cc2c1)CSc1nnc(-c2ccc[nH]c2=S)n1N3`, the growth in the test on SR leukemia was 83.3%; in the test on RPMI-8226 leukemia, 99.5%; in the test with OVCAR-8 ovarian, 100%; in the test with OVCAR-5 ovarian, 99.5%; in the test with OVCAR-4 ovarian, 109%; in the test with SK-OV-3 ovarian it was 88.8%. Also, the growth in the test on IGROV1 ovarian was 82.7%; in the test on HS 578T breast it was 96.3%; in the test on NCI/ADR-RES ovarian it was 93.4%.
